Compound activity from PubChem BioAssay.
CYP2C19 activ – human CYP2C19 activators, primary screen, biochemical, luminescence. Cytochrome P450 2C19 (Homo sapiens), P33261. recombinant CYP2C19, luciferin-H EGE luminescence; active compounds read high; 0 = fully inhibited enzyme, 1 = untreated enzyme. activation factor at 5 µM. 96,000 tested, under 10 active;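 active = activation factor of at least 2 at 5 µM in the primary screen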;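 also: 0 = wells with 2.5 mM tranylcypromine and 1 = vehicle-only wells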
Target sequence (P33261 whole entry, looked up): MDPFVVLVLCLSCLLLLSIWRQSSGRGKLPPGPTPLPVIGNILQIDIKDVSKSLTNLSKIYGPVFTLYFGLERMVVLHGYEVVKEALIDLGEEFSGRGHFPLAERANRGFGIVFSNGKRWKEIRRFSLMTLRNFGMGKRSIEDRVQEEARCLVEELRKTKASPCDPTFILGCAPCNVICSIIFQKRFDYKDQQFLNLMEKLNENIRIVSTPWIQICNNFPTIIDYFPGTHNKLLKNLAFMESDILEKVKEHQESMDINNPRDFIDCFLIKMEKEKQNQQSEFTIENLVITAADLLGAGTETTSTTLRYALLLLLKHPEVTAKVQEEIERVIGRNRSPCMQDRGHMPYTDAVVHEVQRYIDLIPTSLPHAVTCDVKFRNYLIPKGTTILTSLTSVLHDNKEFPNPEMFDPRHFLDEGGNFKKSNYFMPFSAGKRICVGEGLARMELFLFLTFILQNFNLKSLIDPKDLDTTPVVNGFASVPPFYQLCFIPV
CYP2C9 activ – human CYP2C9 activators, primary screen, biochemical, luminescence. Cytochrome P450 2C9 (Homo sapiens), P11712. recombinant CYP2C9, luciferin-H conversion; active compounds read high; factor 1 = untreated enzyme, 0 = blocked. activation factor at 5 µM. hit rate 1.4% among 96,000;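 active = activation factor of 2 or more for CYP2C9 at a 5 µM dose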;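 also: 0 = sulfaphenazole-blocked wells and 1 = vehicle-only wells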
CYP2C9 inh – blockers of cytochrome P450 2C9 activity – biochemical, luminescence, ADME assay, primary screen; P11712; CYP2C9 Supersomes, luciferin-H conversion; AID 777, 2007; inhibition, % at 5 µM; hit rate 20% among 96,000;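 active = blocking of liver enzyme CYP2C9 beyond about 50% at 5 µM, limit read from the data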
CYP2C19 inh – blockers of cytochrome P450 2C19 activity – biochemical, luminescence, ADME assay, primary screen; CYP2C19 Supersomes, luciferin-H EGE luminescence, 30 min; hit rate 21% among 96,000; P33261; inhibition, % at 5 µM;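 active = CYP2C19 inhibition above a set limit at 5 µM in the primary screen, cut at about 50% in these data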;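 also: plate controls were negative control wells for no effect and 2.5 mM tranylcypromine positive control for full effect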
PLK1 inh – human PLK1 kinase inhibitors, primary screen, biochemical, TR-FRET. inhibition, % at 10 µM. hit rate 0.53% among 97,000. AID 619, 2007. Serine/threonine-protein kinase PLK1 (Homo sapiens), P53350. recombinant PLK1 kinase, TR-FRET peptide phosphorylation;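 active = inhibition of 50% or more in the single-concentration screen; inactive = inhibition below 50%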;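 also: 0% = DMSO max control and 100% = H-89 dihydrochloride min control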
PLK1 PBD inh – Plk1 polo box domain binding inhibitors, primary screen, biochemical, fluorescence polarization. Serine/threonine-protein kinase PLK1 (Homo sapiens), P53350. Plk1 PBD phosphopeptide binding. inhibition, %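 (tested at about 20 µM)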. hit rate 0.13% among 97,000. AID 693, 2007; in the data active = inhibition above about 34%, passing the limit was not always enough
The depositor's hits bear a star; . = no result shown. An excerpt weighted towards active compounds, which were near 28% of everything screened.

SMILES	CYP2C19 activ	CYP2C9 activ	CYP2C9 inh	CYP2C19 inh	PLK1 inh	PLK1 PBD inh
CCOC(=O)c1sc2nc(N3CCOCC3)c3c(c2c1N)CCN(C)C3	0.9	0.9	12	7	-15	-9
CCOc1ccc2nc(SC(C)C(N)=O)[nH]c2c1 (stereo not drawn)	0.6	0.8	18	45	-11	5
C/C(Cl)=C/CSc1nn2c(=O)c3ccccc3nc2s1	0.3	0.2	82*	74*	-11	8
CSc1sc(C(=O)O)c(C)c1C(C)=O	1.1	1.1	-7	-7	9	-11
CN(C)c1cc(-c2ccccc2)nc(N)n1	0.7	0.9	14	32	1	17
CC(=O)c1c(C)[nH]c(C(=O)OCCCCN2C(=O)c3ccccc3C2=O)c1C	0.6	0.3	70*	40	-15	17
CCOc1ccc(NC(=O)Nc2cccs2)cc1	0.6	0.7	30	36	1	6
CCOc1ccc(N/C=C/C(=O)c2ccc(OC)cc2)c([N+](=O)[O-])c1	0.7	3*	-200	26	-18	9
COc1ccc(C)cc1S(=O)(=O)Nc1cccnc1	0.8	1	4	20	.	.
CCNC(=O)COc1ccc(-c2ccccc2)cc1	0.4	0.7	29	62*	-13	20
CCN(CC)c1ccc(-c2nnc(SCC(=O)Nc3ccccc3C#N)n2-c2ccccc2)cc1	0.5	0.3	74*	52*	-16	-20
O=C1C(Cl)=C(N2CCOCC2)C(=O)N1c1ccccc1Cl	0.1	0.9	9	94*	-8	-4
COCCn1c(SCC(=O)OCc2ccccc2)nc2c1c(=O)[nH]c(=O)n2C	1.1	1	-3	-9	.	.
Cc1ccc(S(=O)(=O)N2CCCC2)cc1S(=O)(=O)N1CCCC1	0.5	1.2	-16	52*	-6	4
CCC(Sc1nnc2c3ccccc3n(CC)c2n1)C(=O)Nc1sc2c(c1C#N)CCCC2 (stereo not drawn)	0.6	0.5	52*	38	-10	-1
COC(=O)c1ccc(Sc2ccccc2NS(=O)(=O)c2ccc(OC)cc2)nc1	0.7	0.6	44	26	-8	17
N#CCCN(Cc1ccccc1)C(=S)NC(=O)c1ccccc1	0.7	0.1	93*	34	-2	14
O=C(CN1CCN(C2CCCCC2)CC1)c1ccc2cc[nH]c2c1	0.9	0.9	14	7	-20	-10
COc1ccc(-n2c(C)c([N+](=O)[O-])c3ccc(O)c(CN4CCCCC4)c32)cc1	0.7	0.6	36	26	-6	-10
Cc1ccc(SCc2nc(-c3ccncc3)no2)cc1	0	0.1	91*	99*	3	-14
COc1cccc(CNc2ccc3c(c2)CCC3)c1	0.9	1.1	-11	13	3	-6
S=C(Nc1ccccc1)Nc1cc(Cl)ccc1Oc1ccccc1	0	0.1	95*	96*	-1	-17
Cc1ccccc1C(=O)Nc1ccc2nc3n(c(=O)c2c1)CCC3	1.1	1	-4	-14	-12	6
CCOc1ccc(NC2=NC(C(=O)NCc3ccccc3)CC(=O)N2)cc1 (stereo not drawn)	0.4	0.7	25	62*	.	.
CCOc1ccc(OC(=O)c2cccnc2)cc1	0.9	0.9	6	10	-5	-3
CC(CN1CCCCC1)OC(=O)c1cc2ccccc2o1 (stereo not drawn)	1.1	1.1	-10	-6	-13	3
CCOc1ccc(CNc2ccc3c(c2)nc(C)n3C)cc1	0.6	0.9	9	38	-11	-17
